This note sets out measurements from PubChem BioAssay (NCATS).

Assay [1] in a line: Quantitative High-Throughput drug screen in 47 multiple myeloma cell lines against the NCATS MIPE library collection: FR4_PLB cell viability assay (AID 1918924; also: nearly all actives have a fitted effect of over 35% in size). An outline of the steps:
(§1)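 Viability readout: CellTiter-Glo luminescence following 5 min room-temperature incubation with reagent. Prior exposure: 48 h, 37C, humidified 5% CO2, 500 cells per well.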

Assay [2] is described as follows: Quantitative High-Throughput drug screen in 47 multiple myeloma cell lines against the NCATS MIPE library collection: Delta47_JCRB cell viability assay (AID 1918925; also: nearly all actives have a fitted effect of over 45% in size). The method, boiled down:
(§2)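 Primary qHTS used for cherry-picking: cells at 500/well, library compounds for 48 h (37C, 5% CO2), luminescent ATP assay.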

A short description of assay [3]: Quantitative High-Throughput drug screen in 47 multiple myeloma cell lines against the NCATS MIPE library collection: ARP1_JJKsccF8 cell viability assay (AID 1918928; also: nearly all actives have a fitted effect of over 40% in size). An outline of the steps: (§3)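 Myeloma cells, 500 per well, were exposed to MIPE 4.0 drugs by pin transfer for 48 h at 37 °C, 5% CO2. Viability was read as ATP luminescence with CellTiter-Glo, normalised to DMSO-only (100%) and medium-only (0%) wells.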

Assay [4] is described as follows: Quantitative High-Throughput drug screen in 47 multiple myeloma cell lines against the NCATS MIPE library collection: ARD_JJKsccE7 cell viability assay (AID 1918929). An outline of the steps: as §2
Assay [5] can be described thus: Quantitative High-Throughput drug screen in 47 multiple myeloma cell lines against the NCATS MIPE library collection: Karpas620_DSMZ cell viability assay (AID 1918959). Also: nearly all actives have a fitted effect of over 30% in size. The method, boiled down:
as §1

Assay [6] in a line: Quantitative High-Throughput drug screen in 47 multiple myeloma cell lines against the NCATS MIPE library collection: KMM1_JCRB cell viability assay (AID 1918960). Also: nearly all actives have a fitted effect of over 30% in size. An outline of the steps:
as §3

Assay [7] is described as follows: Quantitative High-Throughput drug screen in 47 multiple myeloma cell lines against the NCATS MIPE library collection: JIM3_ECACC cell viability assay (AID 1918963; also: nearly all actives have a fitted effect of over 35% in size). An outline of the steps:
as §1

Assay [8] is described as follows: Quantitative High-Throughput drug screen in 47 multiple myeloma cell lines against the NCATS MIPE library collection: INA6_PLB cell viability assay (AID 1918965; also: nearly all actives have a fitted effect of over 55% in size). An outline of the steps: (§4)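 Approved and investigational drugs from MIPE 4.0 were added by pin tool to 500 cells per well. After 48 hours at 37C, ATP-based CellTiter-Glo luminescence indicated remaining viability.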

The nature of assay [9]: Quantitative High-Throughput drug screen in 47 multiple myeloma cell lines against the NCATS MIPE library collection: H1112_PLB cell viability assay (AID 1918967; also: nearly all actives have a fitted effect of over 30% in size). An outline of the steps: as §2
The nature of assay [10]: Quantitative High-Throughput drug screen in 47 multiple myeloma cell lines against the NCATS MIPE library collection: EJM_DSMZ cell viability assay (AID 1918926; also: nearly all actives have a fitted effect of over 30% in size). The method, boiled down:
as §2

Assay [11] can be described thus: Quantitative High-Throughput drug screen in 47 multiple myeloma cell lines against the NCATS MIPE library collection: AMO1_DSMZ cell viability assay (AID 1918927; also: nearly all actives have a fitted effect of over 30% in size). An outline of the steps: as §2
Assay [12] is described as follows: Quantitative High-Throughput drug screen in 47 multiple myeloma cell lines against the NCATS MIPE library collection: KHM11_PLB cell viability assay (AID 1918962). Also: nearly all actives have a fitted effect of over 35% in size. An outline of the steps: as §1
The nature of assay [13]: Quantitative High-Throughput drug screen in 47 multiple myeloma cell lines against the NCATS MIPE library collection: KMS12BM_JCRB cell viability assay (AID 1918971). Also: nearly all actives have a fitted effect of over 35% in size. The method, boiled down:
as §1

Assay [14] can be described thus: Quantitative High-Throughput drug screen in 47 multiple myeloma cell lines against the NCATS MIPE library collection: KMS27_JCRB cell viability assay (AID 1918970). Also: nearly all actives have a fitted effect of over 30% in size. The settings on record: KMS27 myeloma cells, CellTiter-Glo ATP viability, 48 h; viability (% of DMSO): at 45.8 µM (top of the series). An outline of the steps: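 Viability inhibition screen, 48 h compound exposure, luminescent ATP read-out.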
Background: In ATP-based viability assays light output follows the ATP content of the culture.

Assay [15] is described as follows: Quantitative High-Throughput drug screen in 47 multiple myeloma cell lines against the NCATS MIPE library collection: JIM1_ECACC cell viability assay (AID 1918964). An outline of the steps: as §2
A short description of assay [16]: Quantitative High-Throughput drug screen in 47 multiple myeloma cell lines against the NCATS MIPE library collection: JJN3_DSMZ cell viability assay (AID 1918966; also: nearly all actives have a fitted effect of over 50% in size). An outline of the steps:
as §2

Assay [17] in a line: Quantitative High-Throughput drug screen in 47 multiple myeloma cell lines against the NCATS MIPE library collection: Karpas25_ECACC cell viability assay (AID 1918968; also: nearly all actives have a fitted effect of over 35% in size). The method, boiled down:
as §2

Assay [18] in a line: Quantitative High-Throughput drug screen in 47 multiple myeloma cell lines against the NCATS MIPE library collection: Karpas417_ECACC cell viability assay (AID 1918961). The settings on record: Karpas417 myeloma viability, CellTiter-Glo ATP luminescence, 48 h; viability (% of DMSO): at 45.8 µM (top of the series). The method, boiled down:
as §4

The structures appear in SMILES notation. Results filed as inconclusive are left out. Calls of active or inactive are those of the source. Calls follow the shape of the dose curve; as a rule, active = well fitted curve in the direction sought with a large enough effect; inconclusive = small, poorly fitted or top-dose-only effect, or another doubt; inactive = no such curve, though single readings can be large; an effect the other way counts as inactive or inconclusive.
Potency is read from the fitted curve at half-maximal effect.

Consider `CCC(c1ccc(O)cc1)C(CC)c1ccc(O)cc1` (configuration not stated), for which the Potency was 5.26 µM (active) in [1], 0.0026 µM (active) in assay [2], 7.43 µM (active) in [3] and 8.33 µM (active) in [9]. Further, the Potency entry in [4], in [5], in [6], in assay [7] and in [8] was “inactive” each time.

For the compound `CC=C(C(=CC)c1ccc(O)cc1)c1ccc(O)cc1`, the Potency was 20.9 µM (active) in assay [1]; 16.6 µM (active) in assay [11]; 23.5 µM (active) in [4]; 16.6 µM (active) in assay [5]; 16.6 µM (active) in assay [8]; 16.6 µM (active) in assay [13]. The Potency entry in [10] and in assay [12] was “inactive” in each case.

With `Cn1cc(-c2ccc3nnc(Sc4ccc5ncccc5c4)n3n2)cn1`, the Potency result in assay [1], in assay [7] and in [14] was “inactive” in each case. Further, the Potency was 0.469 µM (active) in assay [2] and 1.18 µM (active) in assay [5].

As to `OC[C@H]1O[C@@H](OCCc2ccc(O)cc2)[C@H](O)[C@@H](O)[C@H]1O`, the Potency entry in assay [1], in assay [10], in assay [11], in assay [5], in assay [12] and in assay [7] was “inactive” in each case. For the same compound, the Potency result in [15] and in assay [13] was “inactive” each time.

As to `COc1cc2nccc(Oc3ccc(NC(=O)Nc4ccc(F)cc4F)c(F)c3)c2cc1OC`, the Potency result in [1], in assay [3], in assay [4], in [5], in [6] and in assay [7] was “inactive” each time. Besides, the Potency entry in assay [15], in assay [9] and in assay [17] was “inactive” in each case. Moreover, the results for the Potency in assay [16] and in assay [13] were 20.9 µM (active) and 11.8 µM (active), respectively.

As for `O=C1Nc2ccc(I)cc2C1=Cc1cc(Br)c(O)c(Br)c1`, the Potency result in assay [1] and in [10] was “inactive” throughout. The Potency is 14.8 µM (active) in assay [5], 2.96 µM (active) in assay [8], 10.5 µM (active) in [14] and 16.6 µM (active) in assay [13].

Regarding `CC1=C(CC(=O)O)c2cc(F)ccc2C1=Cc1ccc(S(C)=O)cc1` (configuration not stated), the Potency in assay [2] is 3.72 µM (active); in [10], 0.59 µM (active); in [11], 4.18 µM (active); in assay [4] it was 11.8 µM (active); in [7], 13.2 µM (active); in assay [8], 18.7 µM (active). For the same compound, the Potency in assay [16] was 10.5 µM (active).

In the case of `Cc1nc(NC(=O)N2CCC[C@@H]2C(N)=O)sc1-c1csc(C(C)(C)C)n1`, the Potency was 3.32 µM (active) in [2]; 8.33 µM (active) in [10]; 5.26 µM (active) in [11]; 6.62 µM (active) in [3]; 0.372 µM (active) in [4]; 14.8 µM (active) in assay [5]. Also, the Potency was 1.05 µM (active) in assay [18]; 3.72 µM (active) in assay [12]; 1.32 µM (active) in assay [15]; 16.6 µM (active) in assay [8]; 6.62 µM (active) in assay [16]; 2.09 µM (active) in assay [9].

Consider `NCC1CCC(C(=O)O)CC1` (configuration not stated), for which the Potency result in assay [1], in [11], in assay [3], in [4], in assay [5] and in assay [8] was “inactive” throughout. The Potency entry in [9], in [17] and in assay [13] was “inactive” throughout. The Potency in assay [12] was 4.18 µM (active).

Turning to `CN1CC(=O)NC1=NC(=O)Nc1cccc(Cl)c1`, the Potency in assay [1] is 20.9 µM (active); in assay [3] it was 20.9 µM (active); in assay [5], 5.26 µM (active); in assay [6], 4.69 µM (active); in assay [12] it was 14.8 µM (active); in assay [7] it was 13.2 µM (active). Further, the Potency in assay [8] is 14.8 µM (active); in assay [16] it was 8.33 µM (active); in assay [9] it was 16.6 µM (active); in assay [17], 5.26 µM (active). The Potency result in [11] was “inactive”.

As to `Nc1ccn([C@@H]2O[C@H](CO)[C@@H](O)[C@H]2O)c(=O)n1`, the Potency result in assay [1], in assay [10], in assay [4], in assay [6], in assay [7] and in assay [16] was “inactive” each time. In assay [13], the Potency result is “inactive”.

For the compound `COc1ccc(-c2oc3c(CC=C(C)C)c(O)cc(O)c3c(=O)c2O)cc1`, the Potency is 20.9 µM (active) in assay [1], 18.7 µM (active) in [10], 16.6 µM (active) in assay [8] and 18.7 µM (active) in [16]. The Potency result in assay [4], in assay [5], in [6], in [7], in assay [15] and in [14] was “inactive” each time.

Regarding `CN1C(=O)C[C@H](C(=O)N[C@@H](Cc2cnc[nH]2)C(=O)N2CCC[C@@H]2C(N)=O)NC1=O`, the Potency result in assay [1], in assay [10], in assay [4], in [5], in [12] and in [9] was “inactive” in each case. Further, in assay [13], the Potency was 16.6 µM (active).

For `C[C@@H]1[C@H](C)CC[C@]2(C(=O)O)CC[C@]3(C)C(=CC[C@@H]4[C@@]5(C)CC[C@H](O)C(C)(C)[C@H]5CC[C@]43C)[C@@H]12`, the Potency is 42.9 µM (active) in [1], 42.9 µM (active) in assay [3] and 19.1 µM (active) in [13]. Besides, the Potency entry in assay [11], in assay [4], in assay [5], in [6], in assay [12] and in [7] was “inactive” each time. In addition, the Potency entry in [9], in assay [17] and in assay [14] was “inactive” throughout.

As to `CC(C)[C@H](O)C(=O)N[C@@H](C)C(=O)N[C@@H]1C(=O)N(C)CCc2ccccc21`, the Potency entry in assay [1], in [3], in assay [4], in assay [5], in assay [12] and in assay [7] was “inactive” each time. In addition, the Potency result in assay [15], in [9] and in assay [14] was “inactive” throughout.

On to `CN1CC(=O)N2C(Cc3c([nH]c4ccccc34)[C@H]2c2ccc3c(c2)OCO3)C1=O` (some centres not stated), for which the Potency entry in assay [2], in assay [10], in [11], in assay [3], in assay [4] and in [5] was “inactive” throughout. Also, the Potency result in assay [6], in assay [12], in assay [7], in assay [9] and in assay [14] was “inactive” each time. In addition, the Potency in [13] is 1.32 µM (active).

Turning to `C[C@@H](O[C@H]1OCCN(Cc2n[nH]c(=O)[nH]2)[C@@H]1c1ccc(F)cc1)c1cc(C(F)(F)F)cc(C(F)(F)F)c1`, the Potency in [1] is 29.6 µM (active); in assay [11], 5.9 µM (active); in [3], 26.4 µM (active); in assay [5], 7.43 µM (active); in assay [7] it was 23.5 µM (active); in [8], 20.9 µM (active). The Potency in assay [13] is 18.7 µM (active). Also, the Potency entry in [4] is “inactive”.
